Measurements as given in PubChem BioAssay AID1851 (National Center for Advancing Translational Sciences (NCATS), 2009).
In all, about 16,000 compounds went through this assay and about 4,000 (25%) were called active. Inconclusive results (about 26%) are left out. Calls follow the shape of the dose curve; as a rule, active = well fitted curve in the direction sought with a large enough effect; inconclusive = small, poorly fitted or top-dose-only effect, or effect the other way; inactive = no such curve, though single readings can be large or run the other way. Not all results are given here.

molecular target: Cytochrome P450 2C9 (Homo sapiens) (UniProt P11712); assay: Cytochrome panel assay with activity outcomes; details: recombinant CYP, pro-luciferin dealkylation, luminescence, p450-cyp2c9; series mostly up to 57.1 µM
Sequence (P11712 whole entry, looked up): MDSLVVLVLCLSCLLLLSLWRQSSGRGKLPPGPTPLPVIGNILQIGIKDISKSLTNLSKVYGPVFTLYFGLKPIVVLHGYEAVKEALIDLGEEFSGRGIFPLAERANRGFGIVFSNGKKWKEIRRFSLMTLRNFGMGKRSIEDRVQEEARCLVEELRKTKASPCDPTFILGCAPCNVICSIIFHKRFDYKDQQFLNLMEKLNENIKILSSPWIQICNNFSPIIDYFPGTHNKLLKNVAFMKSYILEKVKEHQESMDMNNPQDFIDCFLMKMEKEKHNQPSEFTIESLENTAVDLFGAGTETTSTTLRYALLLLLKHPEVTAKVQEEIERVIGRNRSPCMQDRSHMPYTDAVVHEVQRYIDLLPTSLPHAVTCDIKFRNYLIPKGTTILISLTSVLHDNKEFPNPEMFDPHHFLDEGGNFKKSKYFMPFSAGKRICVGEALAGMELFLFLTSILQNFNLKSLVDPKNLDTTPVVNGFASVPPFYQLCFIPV
% is scaled to controls: 0 for no effect and ±100 for the full control effect.

activity, negative = inhibition, inactive:
CC(=O)Nc1ccc(-c2cc(C(=O)O)c3cc4ccccc4cc3n2)cc1 4.42% [at 11.4 µM]
N#[N+]c1ccc(Nc2ccccc2)cc1 5.95% [at 11.4 µM]
Cc1ccc(S(=O)(=O)Oc2cc(S(=O)(=O)O)cc3cc(S(=O)(=O)O)cc(N)c23)cc1 -5.74% [at 11.4 µM]
COc1ccccc1-c1cncnc1Nc1ccc(F)cc1 -21.5% [at 2.29 µM]
O=C(O)c1cc(-c2ccc(-c3ccccc3)cc2)nc2cc3ccccc3cc12 -27% [at 11.4 µM]
O=c1ccc(-c2ccccc2)n[nH]1 6.17% [at 11.4 µM]
Clc1ccc2c(NC3CCC(N4CCCCC4)CC3)ccnc2c1 (configuration not stated) 10.6% [at 11.4 µM]
CN(Cc1ccco1)c1nc(-c2ccccc2C(F)(F)F)nc2ccccc12 -1.38% [at 2.29 µM]
N#Cc1cccc(-c2nc(N3CCNCC3)c3ccccc3n2)c1 11.8% [at 2.29 µM]
C[C@@H]1[C@H]2CC[C@@H]3[C@@H]4CC=C5C[C@@H](N(C)C)CC[C@]5(C)[C@@H]4CC[C@@]32CN1C 11.3% [at 25.6 µM]
Nc1nc(-c2ccc3ccccc3c2)cc(-c2cc(-c3ccc4ccccc4c3)nc(N)n2)n1 8.18% [at 11.4 µM]
CC1(C)OC(=O)NC1=O 1.46% [at 25.6 µM]
Cn1c(=O)c2[nH]c(CSCc3ccccc3)nc2n(C)c1=O -13.3% [at 11.4 µM]

AC50, active:
O=S(=O)(N/N=C/c1ccc2c(c1)OCCO2)c1ccc(Cl)cc1 1.41 µM
Cc1ccccc1NC1=C(C(=O)c2ccccc2)N(C)S(=O)(=O)c2ccccc21 3.55 µM
O=C1CCCc2ccccc2N1Cc1ccccc1Cl 10 µM
Fc1ccc(-c2cnc(-c3cccs3)o2)cc1 12.6 µM
Cc1cc(C)c(C#N)c(SCc2cc3c(cc2Cl)OCO3)n1 3.16 µM
CCCN1C(=O)/C(=C/c2ccc(C)s2)SC1=Nc1ccc(OC)cc1 7.94 µM
COc1ccc([N+](=O)[O-])cc1N(CC(O)CN(CC(C)C)CC(C)C)S(=O)(=O)c1ccccc1 (configuration not stated) 12.6 µM
COc1ccc(N2CC(C(=O)OCC(=O)c3cccc(OC)c3)CC2=O)cc1 (configuration not stated) 17.8 µM
CCN(CC)c1ccc2c(c1)OC(N)=C(C#N)C2c1cccnc1 (configuration not stated) 7.94 µM
CCn1c(SCC(=O)Nc2sc3c(c2C(N)=O)CCC(C)C3)nnc1-c1ccco1 (configuration not stated) 3.16 µM
O=C(NC12CC3CC(CC(C3)C1)C2)c1ccc(COc2ccc(Cl)cc2[N+](=O)[O-])o1 7.94 µM
CS(=O)(=O)N1CCC2(CC1)CN(c1ccncc1)C2 15.8 µM
COc1ccc(S(=O)(=O)N/N=C(/C)c2cccc(NC(=O)c3ccccc3Cl)c2)cc1 0.2 µM
CCOC(=O)c1sc(NC(=O)CSc2n[nH]c(-c3ccc(Cl)cc3Cl)n2)c(C#N)c1C 1.26 µM
O=C1c2cccc3cccc(c23)C(=O)N1CC1CCN(CC(O)COc2ccc3ccccc3c2)CC1 (configuration not stated) 0.891 µM
CCCC[C@@H]1C[C@H]1C(NC(=O)c1cccnc1)c1ccc(Cl)cc1 (some centres not stated) 12.6 µM
O=c1sc2ccccc2n1CCCOc1ccccc1 12.6 µM
COc1ccc(/C=C2\N=C(SC)N(C)C2=O)cc1 25.1 µM
CCC(C)OC(=O)C1=C(C)NC(=O)CC1c1ccccc1OC (configuration not stated) 7.08 µM
Clc1ccccc1NN(Cc1ccncc1)c1ccccc1Cl 1.58 µM
C=CCn1c(SCc2ccc(C(=O)Nc3ccccc3)cc2)nnc1-c1ccccc1 3.98 µM
O=C(Nc1ccc(Cl)cc1)c1cnc(-c2ccccc2)nc1-c1ccccc1 0.794 µM
C[C@@H](C(=O)NCCc1c[nH]c2ccccc12)[C@@H]1C[C@@]1(C)[C@@H](NC(=O)OCc1ccccc1)c1ccccc1 2.51 µM
O=c1c(CCc2ccccc2)nc2cncnc2n1Cc1ccc(F)cc1 7.94 µM

AC50, inactive:
Cc1cccc(NC(=O)Cn2cccc2)c1
Cc1cc(=O)[nH]c(-n2[nH]c(C)cc2=O)n1
CC1(C)Cc2c(sc3c2C(=O)N(c2ccccc2)C2=NCCN23)CS1
N#CCCn1c(=O)c(-c2ccc(F)cc2)nc2cnc(Oc3cccc(Cl)c3)nc21
C[C@@H](N)C(=O)O
CC1(C)CC2(CCO1)OC(=O)CC2C(=O)NCCc1ccccc1 (configuration not stated)
COc1ccc2[nH]c(=O)c(CN(CCO)C(=O)c3cccs3)cc2c1
Clc1cccc(C=NC=Nc2cccc(Cl)c2)c1
Cc1cc(C(F)F)n2nc(C(=O)Nc3cccnc3Cl)nc2n1
COc1ccc(NC(=O)N2CC3(CCN(C(=O)c4cnccn4)CC3)C2)cc1
CN(C)CCNC(=O)C1CCCNC1=O (configuration not stated)
CC(C)(C)NC(=O)COC(=O)c1cncc(Br)c1
Cc1nc(N=Nc2cc(S(=O)(=O)O)ccc2S(=O)(=O)O)c(COP(=O)(O)O)c(C=O)c1O
O=C(Oc1ccccc1)N1CCC2(CC1)CCN(c1ccccc1)CC2
O=C(c1ccc2nc3ccc(Cl)cc3c(=O)n2c1)N1CCOCC1
FC(F)(F)c1ccccc1-n1ccnc1
COc1ccc(NC(=O)CC#N)cc1OC
NC(N)=N[C@H](CCC(=O)O)C(=O)O
Cc1cc2[nH]c(=O)c3ccccc3n2n1
O=C(N/N=C/C=C/c1ccc([N+](=O)[O-])cc1)c1cccs1
Cc1cc(N)c2ccccc2[n+]1CCCCCCCCCC[n+]1c(C)cc(N)c2ccccc21
CC(C)C(=O)N/N=C/c1ccc(OCc2ccccc2)cc1
COC(=O)c1sccc1NC(=O)c1cc(-c2cc(C)ccc2C)nc2ccccc12
N=C(C[C@@H](O)COc1ccccc1-c1ccccc1)N1CCCCC1
C[C@@H](CCc1ccccc1)NC[C@H](O)c1ccc(O)c(C(N)=O)c1
